Compound activity: PubChem BioAssay, several laboratories
Sampled rows, rich in hits. Any-hit rate of the full collection: about 2.1%.
RN4220 kill: kills Staphylococcus aureus RN4220. S. aureus RN4220 growth, OD600, 16 h. inhibition, % (no concentration beside the values). 330,000 compounds, 0.33% hits. AID 1259311; in the data active = inhibition above about 85%;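 also: plate controls were untreated cells for no effect and reference antibiotic for full effect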
PrPC TRFRET: inhibitors of human cell surface prion protein PrPC; 370,000 compounds, 0.43% hits; TR-FRET read-out; P04156; AID 720596; inhibition, % at 13.8 µM; in the data active = inhibition above about 24%; also: 0% = median of the test wells and 100% = reference compound wells
CCHF vOTU inh: CCHFV vOTU protease inhibition; AID 651958; inhibition, % at 11.5 µM; 370,000 compounds, 0.55% hits; Pep-AMC fluorescence; in the data active = inhibition above about 30%; also: 0% = vehicle wells with enzyme and 100% = no enzyme wells
PrP 5UTR inh: inhibition of PrP 5' UTR reporter expression | cell-based PrP 5' UTR mRNA reporter, plate reader | inhibition, % (no concentration beside the values) | 340,000 compounds, 0.35% hits; in the data active = inhibition above about 52%; also: 0 = median of the neutral control wells
ugtP null kill: growth inhibition of S. aureus ugtP deletion strain | S. aureus RN4220 ugtP deletion, OD600 growth, 16 h | growth inhibition, % (no concentration beside the values) | 330,000 compounds, 0.54% hits | AID 1259309; in the data active = growth inhibition above about 68%;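 also: plate controls were untreated wells for no effect and antibiotic for full effect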
PfHsp40 rescue: restores yeast growth despite PfHsp40 toxicity. growth rescue, % at 12.5 µM. 340,000 compounds, 0.68% hits. S. cerevisiae expressing PfHsp40, growth rescue, ATP luminescence; in the data active = growth rescue above about 28%, passing the limit was not always enough; inconclusive = no clear call, values can overlap the other calls;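 also: yeast W303a lacking pdr1 and pdr3 grown in galactose medium; growth measured after three days at 30 °C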
PrP UTR cherry: prion 5' UTR mRNA inhibition, cherry-pick retest | 1,100 compounds, 48% hits | shares compounds with PrP 5UTR inh | cell-based prion protein 5' UTR reporter, plate reader | inhibition, % at 2.5 µM; in the data active = inhibition above about 54%; inconclusive = no clear call, values can overlap the other calls
The depositor's hits bear a star; u = inconclusive; x = not tested or not shown.

SMILES	RN4220 kill	PrPC TRFRET	CCHF vOTU inh	PrP 5UTR inh	ugtP null kill	PfHsp40 rescue	PrP UTR cherry
COc1cc(C2c3cc4c(cc3OC(NNC(N)=O)C2C)OCO4)cc(OC)c1OC (stereo unspecified)	x	11	-1	52*	x	-2	87*
Cc1ccc(S(=O)(=O)N2CCN(C(=O)N(C)C)CC2)cc1	8	-1	-1	62*	2	1	-58
CCOC(=O)C1C2COc3cc(OC)ccc3C2N2C(=O)CN(Cc3ccccc3)C(=O)[C@@]12C (stereo partly specified)	2	x	x	x	1	x	x
COc1cc([C@@H]2c3cc4c(cc3[C@H](O)[C@H]3COC(=O)[C@H]23)OCO4)cc(OC)c1OC	x	11	8	67*	x	0	85*
Cc1cc(C2=NNC(=NC3CC3)SC2)c(C)n1Cc1ccco1	3	-2	4	88*	-5	0	87*
CCn1c(C)nc2cc(-c3nc4n(n3)Cc3ccccc3-4)ccc21	20	x	x	94*	23	-4	96*
CCn1c(SCC(=O)NN=Cc2ccccc2OCC(=O)O)nnc1-c1ccc(Cl)cc1	1	x	x	x	7	x	x
Cc1nnc(SCc2ccccc2CSc2nnc(C)s2)s1	2	-2	-3	60*	6	-1	14
O=C(c1ccc2c(c1)OCO2)N1CCC2(CC1)Oc1ccc(Cl)cc1C(=O)C21CC(c2cccnc2)=NO1 (stereo unspecified)	1	-3	5	53*	0	-1	-5
C[C@@H]1O[C@@H](O[C@@H]2C=C3CCC4C(CC[C@]5(C)[C@@H](c6ccc(=O)oc6)CC[C@]45O)[C@@]3(C)CC2)[C@H](O)[C@H](O)[C@H]1O (stereo partly specified)	x	-6	-4	94*	x	-1	94*
COc1ccc(-c2cc(C3C4C=CCC[C@@]4(C)C(=O)N3Cc3ccccc3)ccc2F)cc1OC (stereo partly specified)	-3	x	x	x	-2	x	x
O=C(NCc1cccnc1)c1ccccc1Br	5	-1	0	77*	2	0	3
Nc1cc(=O)[nH]c(SCCSc2cc(Cl)ccc2Cl)n1	3	11	11	58*	2	0	39
COC(=O)C1=C(C)N=c2sc(=Cc3ccoc3)c(=O)n2C1c1ccccc1 (stereo unspecified)	-5	x	x	x	-26	x	x
Cc1ccc(C(=O)N2C3C=CC(C3)C2(C(F)(F)F)C(F)(F)F)cc1 (stereo unspecified)	6	1	8	86*	-4	6	-12
CCCOc1ccc(CSc2n[nH]c(C)n2)cc1	x	2	-12	-49	x	4	x
CS(=O)c1ccccc1O (stereo unspecified)	0	3	-4	5	-1	0	x
C[C@@H]1COC(=O)[C@@H](Cc2ccc(F)cc2)C/C=C\C[C@H](CC(=O)N(CCO)Cc2ccccc2)C(=O)N1	1	-3	-6	85*	-1	1	-14
O=C(CC(O)CCc1ccccc1)c1ccc(O)cc1 (stereo unspecified)	4	11	6	79*	2	-2	-16
CSc1nc(N)nc(-c2cccs2)c1C#N	-1	19	13	17	-7	0	x
COC(=O)C1CCC(=O)N1C(c1ccc(OC)cc1)c1cc(OC)c(OC)c(OC)c1 (stereo unspecified)	x	8	-6	56*	x	-1	89*
O=S(=O)(NCCc1ccccc1)c1ccc(F)cc1Br	1	7	-1	53*	-7	0	-9
COc1ccccc1/C=C/C=c1sc2nc(=O)c(Cc3ccccc3)nn2c1=O	2	x	x	x	-1	x	x
O=C(COc1ccccc1Cl)Nc1ccc(CN2CCCCC2)cc1	11	-2	1	66*	4	0	-24
CC(C)CC(=O)N1CCN(Cc2cccc(F)c2)CC1	-9	0	6	-2	1	1	x
SMILES	RN4220 kill	PrPC TRFRET	CCHF vOTU inh	PrP 5UTR inh	ugtP null kill	PfHsp40 rescue	PrP UTR cherry
CCC(C)C(N)c1cn(C(Cc2ccc(O)cc2)C(=O)N2CCNCC2)nn1 (stereo unspecified)	7	x	x	x	7	x	x
COc1ccc(SCC(=O)c2cc(C)c(OC(=S)N(C)C)c(C)c2)cc1	5	10	9	-36	27	1	x
O=C1CCCC(=NNC(=O)NC2CCCCC2)C1	10	x	x	x	2	x	x
COc1ccc(CCNC(=O)Cn2cnc3sc(C)c(-c4ccc(F)cc4)c3c2=O)cc1OC	-1	1	2	73*	5	-1	u
C(=NN1CCCCCC1)c1ccc2ccccc2n1	-3	1	3	94*	-9	-1	91*
COc1ccc(CCN2C(=O)CSC2=NNC(=O)c2ccccc2F)cc1OC	2	x	x	x	-2	x	x
COc1cc(C=C(NC(=O)c2ccccc2Cl)C(=O)O)cc(OC)c1OC	8	x	x	x	3	x	x
Cc1ccccc1C(=O)O/N=C(\N)c1ccccc1	5	2	8	56*	1	-1	55*
Oc1cc(Nc2cccnc2)cc2cccnc12	17	-6	6	4	12	10	x
CC(Oc1ccccc1)c1nnn(Cc2ccccc2)c1-c1c(C(C)Oc2ccccc2)nnn1Cc1ccccc1 (stereo unspecified)	2	x	x	x	5	x	x
COc1cc(C=NNC(=O)COc2ccc(C)cc2)ccc1OC(=O)c1cccs1	10	x	x	x	6	x	x
CC(O)C1C=CC=CC(=O)OC2CC3OC4C5OC5(C)CCC4(COC(=O)C4OC4(C)C(O)CO1)C2(C)C31CO1 (stereo unspecified)	x	90*	-3	83*	x	x	82*
C(=N\Nc1nc2ccccc2[nH]1)/c1ccccn1	x	10	-7	52*	x	-1	u
CCOc1ccccc1C=NNc1ccccc1[N+](=O)[O-]	-3	x	x	x	-10	x	x
CC(=O)c1ccc(-c2cccs2)s1	5	-9	-364	69*	-11	0	-28
CCN(C[C@H]1N[C@@](Cc2ccccc2)(C(=O)OC)[C@H]2C(=O)N(C)C(=O)[C@@H]12)S(=O)(=O)c1ccc(C(C)(C)C)cc1	3	-6	-6	60*	-2	2	-6
Cc1ccccc1COc1cccc(C=NNC(=O)c2nnn(-c3nonc3N)c2C)c1	7	x	x	x	1	x	x
O=C1OCC2=C1C(c1ccc(F)cc1)c1cc3c(cc1N2)OCCO3 (stereo unspecified)	4	9	-96	54*	5	1	88*
CN=c1scc(-c2cccs2)n1/N=C/c1ccccc1O	x	-3	-6	94*	x	-2	90*
CC(=NNc1ccc2ccccc2n1)c1ccccc1O	x	3	1	67*	x	-2	47
Cc1nn(-c2ccccc2)c(Oc2ccc(F)cc2)c1C=Nn1cnnc1	-1	x	x	x	1	x	x
COc1ccc(/C=N/NC(=S)SC)cc1OC	x	0	8	-14	x	1	x
